Bioassay records: PubChem, National Center for Advancing Translational Sciences (NCATS)
In the library only some 6.5% were active in any assay of this set; here they are far more common.
LASV entry inh: Lassa virus entry inhibition. Potency, µM (doses to about 37.9 µM), most hits filed as inhibitors. Lassa virus pseudotype entry inhibition, cell reporter. AID 540256. 1.2% of 300,000 active; calls by dose curve; tested in HEK293 cells; also: nearly all actives have a fitted effect of over 50% in size
VACV Venus inh: inhibitors of vaccinia virus (Venus reporter); 0.46% of 330,000 active; Potency, µM (series often up to 36.5 µM), usual class: inhibitors; Vaccinia virus Venus reporter expression, fluorescence; calls by dose curve; tested in A549 cells; also: nearly all actives have a fitted effect of over 30% in size
HCMV inh: inhibitors of human cytomegalovirus | HFF cells, HCMV-luciferase reporter, 72 h; hits give low values | activity change, negative = inhibition, % at 57.5 µM | 4.5% of 410,000 active | AID 1259415; in the data active = activity change below about -60%; inconclusive = no clear call, values can overlap the other calls; inactive = above about -39%
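After 16 h attachment at 37C, HFF cells received test compound and HCMV-luciferase (1 PFU/cell); reporter luminescence read 72 h later, data normalized against buffer-only and known inhibitor Salinomycin.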
Vaccinia mCherry: vaccinia inhibition (mCherry reporter); AID 720579; 0.63% of 310,000 active; Vaccinia virus mCherry reporter infection, fluorescence; Potency, µM (highest dose often 36.5 µM), usual class: inhibitors; calls by dose curve; tested in A549 cells; also: nearly all actives have a fitted effect of over 35% in size
FMDV inh: antivirals against foot and mouth disease virus; FMDV antiviral cell-based qHTS; Potency, µM (highest dose often 57.9 µM), most hits filed as inhibitors; 1.2% of 410,000 active; AID 1159524; calls by dose curve; tested in HEK293T cells; also: read-out not given here; nearly all actives have a fitted effect of over 45% in size
MARV entry inh: inhibitors of Marburg virus binding or cell entry | Potency, µM (titrated, usually from 37.8 µM), actives largely listed as inhibitors | 1.8% of 300,000 active | Marburg virus pseudotyped entry inhibition, cell reporter; calls by dose curve; tested in HEK293 cells
Numbers stand for hits; - = inactive; ? = inconclusive; . = no result shown.

SMILES | LASV entry inh | VACV Venus inh | HCMV inh | Vaccinia mCherry | FMDV inh | MARV entry inh
COc1ccc(C(=O)Nc2cc(C)nn2-c2nc3ccccc3[nH]2)c(OC)c1 | . | . | -63.5 | . | - | .
CCc1cc(-c2nnn(CCC3COCCO3)c2CC)ccc1-c1cn(Cc2ccccc2)nn1 (stereo unspecified) | . | ? | -83.1 | ? | ? | .
COc1ccccc1C(=O)O/N=C(\N)c1ccccc1Cl | ? | . | - | . | - | ?
CO[C@H]1[C@H](NC(=O)c2cccc(F)c2)c2ccccc2C12CCN(Cc1ccco1)CC2 | . | - | . | - | - | .
COc1cc2c(NC3CCN(C)CC3)nc(N3CCCN(C)CC3)nc2cc1OCCOCCN1CCCC1 | . | - | . | - | . | .
O=C(N/N=C/c1cc(Br)c(Br)o1)c1ccc2c(c1)OCCO2 | - | - | - | - | - | ?
COc1ccc(NS(=O)(=O)c2cc(NC(=O)c3cccs3)ccc2N2CCCC2)cc1 | ? | - | -97 | - | - | ?
CC(=O)NCCc1cc2ccc(C)c(C)c2[nH]c1=O | . | - | - | - | - | .
COc1ccc(OC)c(/C=C/c2ccc3cccc(O)c3n2)c1 | . | . | -65.4 | . | . | .
Cc1ccnc(NC(=O)Nc2cccc(F)c2)c1 | 6.51µM | . | - | . | - | ?
C/C(=N\NC(=O)c1ccc(N/N=C(\C)c2ccncc2)cc1)c1ccncc1 | - | - | - | - | - | 1µM
CC(=O)Nc1ccc(NC(=O)c2ccc(COc3ccc(Cl)cc3Cl)o2)cc1 | - | - | - | - | - | ?
CCOC(=O)c1nnn(-c2nonc2-n2cccc2)c1CCl | - | - | ? | . | 14.1µM | -
CCN(Cc1ccccc1)c1ccc(/C=N/N=C(N)N)cc1 | 8.2µM | 11.2µM | -61.9 | ? | ? | 6.51µM
CC1CCCN(C2(O)C(=O)Nc3ccc([N+](=O)[O-])cc32)C1 (stereo unspecified) | . | . | -63 | . | - | .
Cc1c(C(=O)NCC2(N3CCOCC3)CCCC2)cnn1-c1nccc(-c2ccccc2F)n1 | . | - | . | - | - | .
CC(C)N(CCO)Cc1nc(N2CCOCC2)c2cc(Cl)ccc2n1 | . | - | . | - | - | .
COc1ccc(C=CC(=O)c2c(OC)cc(OC)c(OC)c2O)cc1 | - | ? | - | ? | 18µM | ?
C=CCn1c(COc2ccccc2F)nnc1SCC(=O)c1c[nH]c2ccccc12 | ? | - | - | - | - | 13µM
CCCN1C(C(=O)c2ccccc2)=C(OC(=O)COc2ccc(C)cc2)c2ccccc2S1(=O)=O | ? | ? | -91 | ? | - | ?
O=c1oc2ccccc2cc1-c1csc(Nc2nc3c(F)cccc3s2)n1 | ? | - | - | - | 7.08µM | ?
Cc1ccccc1NS(=O)(=O)c1ccc(S(=O)(=O)N2CCCC2)cc1 | . | - | - | - | ? | .
O=C(NC(Cc1c[nH]c2ccccc12)C(=O)Nc1ccc(F)c([N+](=O)[O-])c1)c1cccs1 (stereo unspecified) | 0.58µM | - | -87 | 2.5µM | - | 0.79µM
CC(CCN1CCCc2nc(C)c(C)cc21)=NO[C@@H](C)CN1CCCCc2nc(C)c(C)cc21 | . | . | . | . | . | -
O=C(Nc1ccc2c(c1)OCO2)c1cc(-c2ccc(O)cc2)on1 | - | - | - | - | - | 7.94µM
SMILES | LASV entry inh | VACV Venus inh | HCMV inh | Vaccinia mCherry | FMDV inh | MARV entry inh
COc1cc(-c2n[nH]c3ccnc(-c4cccc(C(F)(F)F)c4)c23)cc(OC)c1OC | . | . | - | . | . | .
CCOc1cc(/C=C2\CCC/C(=C\c3cc(Cl)c(O)c(OCC)c3)C2=O)cc(Cl)c1O | 8.91µM | - | -98.2 | - | 15.8µM | 11.2µM
CCCNC(=O)OC[C@H]1O[C@H](CCON=C(C)CCC(=O)OC[C@H]2O[C@H](C#Cc3ccccc3)C=C[C@H]2Oc2ccc(C)cc2)C=C[C@H]1Oc1ccc(OC)cc1 | . | . | . | . | . | -
CN(C)/C=C(/C(=O)c1ccc(Cl)c(Cl)c1)S(C)(=O)=O | - | - | - | - | - | -
O=C(N/N=C/c1ccccn1)c1cccc([N+](=O)[O-])c1 | - | - | - | - | - | ?
Cc1ccc(S(=O)(=O)c2nnn3c2nc(N2CCN(c4ccc(F)cc4)CC2)c2cc(Cl)ccc23)cc1C | . | - | - | - | - | -
O=C(NCc1cccnc1)/C(=C\c1ccc(-c2ccc(Cl)c(Cl)c2)o1)S(=O)(=O)c1ccccc1 | ? | 11.2µM | -102.2 | ? | ? | ?
O=C(CCl)NN1C(=O)NC(c2ccccc2)(c2ccccc2)C1=O | ? | ? | -88 | ? | ? | ?
O=C(c1cnn2c1NC(c1ccco1)CC2C(F)(F)F)N1CCN(c2cccc(Cl)c2)CC1 (stereo unspecified) | 12.6µM | ? | - | . | ? | ?
